{"source": "the supplement of paper PMC12636033", "note": "± gives the standard deviation of the averaged measurements. In all, about 33,000 sequences were measured (“E-score (rank enrichment, -0.5 to 0.5)”: median about -0.0068, highest 2% from about 0.24 on). This is one part of a sample in which the highest values are shown more often than they occur.", "data": [{"test_system": "muMax20 (Max(13-93) K31hArg/K57hArg, M65Nle)", "experiment": "PBM 8-mer E-score (E-score (rank enrichment, -0.5 to 0.5)); higher = stronger preferential binding", "protocol": "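Protein binding microarray (universal PBM chip covering all 10-mers in fixed probe flanks) with chemically synthesized human Max(13-93) bHLH-LZ analogs (not full-length Max) bearing noncanonical residues (hArg, Tha, Aib, Nle at 65) and aromatic Cys staples. Read-out per 8-mer (and its reverse complement): E-score (rank-based enrichment, -0.5 to 0.5) and Z-score of median probe intensity.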", "values": [{"sequence": "CGCGCTAA", "PBM 8-mer E-score": "-0.0154 ± 0.16"}, {"sequence": "ACATATTG", "PBM 8-mer E-score": "0.11 ± 0.12"}, {"sequence": "GGCACAGA", "PBM 8-mer E-score": "-0.0856 ± 0.03"}, {"sequence": "ATACGTAT", "PBM 8-mer E-score": "0.308 ± 0.0025"}, {"sequence": "CCTACACG", "PBM 8-mer E-score": "0.00955 ± 0.02"}, {"sequence": "ATAACTAC", "PBM 8-mer E-score": "0.2058 ± 0.0013"}, {"sequence": "ATAATCGG", "PBM 8-mer E-score": "0.137 ± 0.011"}, {"sequence": "AGTATAAC", "PBM 8-mer E-score": "0.097 ± 0.009"}, {"sequence": "ACATGTAT", "PBM 8-mer E-score": "0.307 ± 0.067"}, {"sequence": "CCACGTAG", "PBM 8-mer E-score": "-0.156 ± 0.06"}, {"sequence": "GCACGTGC", "PBM 8-mer E-score": "0.454 ± 0.049"}, {"sequence": "ACGTTTAT", "PBM 8-mer E-score": "0.0742 ± 0.017"}, {"sequence": "AATAATGA", "PBM 8-mer E-score": "0.269 ± 0.062"}, {"sequence": "CACCATTA", "PBM 8-mer E-score": "0.0322 ± 0.16"}, {"sequence": "CAATGGTA", "PBM 8-mer E-score": "0.0785 ± 0.022"}, {"sequence": "ACAACCAT", "PBM 8-mer E-score": "0.29 ± 0.03"}, {"sequence": "GTTATTTA", "PBM 8-mer E-score": "0.222 ± 0.014"}, {"sequence": "AGTAATCA", "PBM 8-mer E-score": "0.109 ± 0.12"}, {"sequence": "GACGTGGC", "PBM 8-mer E-score": "-0.0512 ± 0.032"}, {"sequence": "AACATGTA", "PBM 8-mer E-score": "0.256 ± 0.028"}, {"sequence": "GGGTTCCA", "PBM 8-mer E-score": "-0.11 ± 0.023"}, {"sequence": "ACGTATCT", "PBM 8-mer E-score": "0.0322 ± 0.12"}, {"sequence": "CAACTTGG", "PBM 8-mer E-score": "-0.0581 ± 0.1"}, {"sequence": "CATGGTCG", "PBM 8-mer E-score": "0.0286 ± 0.039"}, {"sequence": "AGTTCACG", "PBM 8-mer E-score": "-0.107 ± 0.064"}, {"sequence": "AGACGGGA", "PBM 8-mer E-score": "-0.0877 ± 0.053"}, {"sequence": "ACAACCAG", "PBM 8-mer E-score": "0.062 ± 0.026"}, {"sequence": "CTGTTACA", "PBM 8-mer E-score": "0.0334 ± 0.0084"}, {"sequence": "CTAAAGTA", "PBM 8-mer E-score": "0.00517 ± 0.053"}, {"sequence": "ACACTTCT", "PBM 8-mer E-score": "-0.0487 ± 0.018"}, {"sequence": "TGTAAACA", "PBM 8-mer E-score": "0.237 ± 0.0061"}, {"sequence": "CATACTTC", "PBM 8-mer E-score": "0.181 ± 0.048"}, {"sequence": "CATGATTC", "PBM 8-mer E-score": "0.0292 ± 0.013"}, {"sequence": "GCCGCCCA", "PBM 8-mer E-score": "-0.267 ± 0.094"}, {"sequence": "GTGTGAAA", "PBM 8-mer E-score": "0.141 ± 0.027"}, {"sequence": "AAGTGATG", "PBM 8-mer E-score": "0.129 ± 0.12"}, {"sequence": "ATGTGAAA", "PBM 8-mer E-score": "0.317 ± 0.057"}, {"sequence": "TAGTATGA", "PBM 8-mer E-score": "0.247 ± 0.067"}, {"sequence": "CAGTGTGA", "PBM 8-mer E-score": "0.2398 ± 0.0018"}, {"sequence": "CGTAAATA", "PBM 8-mer E-score": "0.0359 ± 0.08"}, {"sequence": "ATAGCGTA", "PBM 8-mer E-score": "-0.019 ± 0.055"}, {"sequence": "AAAATCAA", "PBM 8-mer E-score": "0.0939 ± 0.085"}, {"sequence": "GTTTTCGA", "PBM 8-mer E-score": "-0.0225 ± 0.1"}, {"sequence": "GCAATAAA", "PBM 8-mer E-score": "0.0786 ± 0.0037"}, {"sequence": "ATACAAAA", "PBM 8-mer E-score": "0.305 ± 0.0098"}, {"sequence": "GCACGTGA", "PBM 8-mer E-score": "0.392 ± 0.1"}, {"sequence": "GATTTCAA", "PBM 8-mer E-score": "-0.0671 ± 0.11"}, {"sequence": "CTGTGTGA", "PBM 8-mer E-score": "0.134 ± 0.012"}, {"sequence": "TCGAGGAA", "PBM 8-mer E-score": "-0.0274 ± 0.069"}, {"sequence": "CATGAATG", "PBM 8-mer E-score": "0.126 ± 0.15"}, {"sequence": "GCCCCAAC", "PBM 8-mer E-score": "0.167 ± 0.046"}, {"sequence": "ATTCAGCA", "PBM 8-mer E-score": "0.076 ± 0.071"}, {"sequence": "ATTCCCGC", "PBM 8-mer E-score": "-0.0964 ± 0.2"}, {"sequence": "AATGCATA", "PBM 8-mer E-score": "0.171 ± 0.09"}, {"sequence": "AACTCAGT", "PBM 8-mer E-score": "-0.0615 ± 0.032"}, {"sequence": "ATACAAAG", "PBM 8-mer E-score": "0.136 ± 0.09"}, {"sequence": "ATTATTTA", "PBM 8-mer E-score": "0.256 ± 0.072"}, {"sequence": "AGGCGCGG", "PBM 8-mer E-score": "-0.125 ± 0.07"}, {"sequence": "CGGTTCAC", "PBM 8-mer E-score": "-0.245 ± 0.053"}, {"sequence": "CATGGACG", "PBM 8-mer E-score": "0.0146 ± 0.1"}, {"sequence": "ACATATGC", "PBM 8-mer E-score": "0.105 ± 0.011"}, {"sequence": "AATCTATA", "PBM 8-mer E-score": "0.143 ± 0.05"}, {"sequence": "AAATACAG", "PBM 8-mer E-score": "0.209 ± 0.07"}, {"sequence": "GCTAATCA", "PBM 8-mer E-score": "-0.0154 ± 0.012"}, {"sequence": "ACTGTATA", "PBM 8-mer E-score": "0.255 ± 0.011"}, {"sequence": "CCACAACA", "PBM 8-mer E-score": "-0.0271 ± 0.0066"}, {"sequence": "CTGGTCTC", "PBM 8-mer E-score": "-0.256 ± 0.045"}, {"sequence": "ATACAGTG", "PBM 8-mer E-score": "0.2396 ± 0.0022"}, {"sequence": "ATAATTAA", "PBM 8-mer E-score": "0.175 ± 0.05"}, {"sequence": "ACGTATTG", "PBM 8-mer E-score": "0.0861 ± 0.067"}, {"sequence": "GTTGTATA", "PBM 8-mer E-score": "0.249 ± 0.025"}, {"sequence": "CAAGTGTA", "PBM 8-mer E-score": "0.244 ± 0.042"}, {"sequence": "GAATATTC", "PBM 8-mer E-score": "0.195 ± 0.08"}, {"sequence": "ACAAATAT", "PBM 8-mer E-score": "0.185 ± 0.027"}, {"sequence": "ATAAAAGG", "PBM 8-mer E-score": "0.192 ± 0.058"}, {"sequence": "CATGCACA", "PBM 8-mer E-score": "0.317 ± 0.082"}, {"sequence": "GTTGCGCA", "PBM 8-mer E-score": "-0.0795 ± 0.002"}, {"sequence": "ATATAACG", "PBM 8-mer E-score": "0.269 ± 0.044"}, {"sequence": "AGAATACC", "PBM 8-mer E-score": "0.142 ± 0.0044"}, {"sequence": "TCAAGAAA", "PBM 8-mer E-score": "0.103 ± 0.021"}, {"sequence": "CTGGACTC", "PBM 8-mer E-score": "-0.0856 ± 0.022"}, {"sequence": "ACGTTCCT", "PBM 8-mer E-score": "0.0666 ± 0.011"}, {"sequence": "TATGTGAA", "PBM 8-mer E-score": "0.299 ± 0.074"}, {"sequence": "AACAATTG", "PBM 8-mer E-score": "0.131 ± 0.0086"}, {"sequence": "AGGTCCTA", "PBM 8-mer E-score": "-0.128 ± 0.083"}, {"sequence": "AGTGTGCG", "PBM 8-mer E-score": "-0.149 ± 0.0092"}, {"sequence": "GATATTTA", "PBM 8-mer E-score": "0.104 ± 0.032"}]}]}
